Data reported in the supplement of paper PMC8728848.
The entries come from a sample that favours the strongest signals as a whole.

Columns and labels:
Experiment in all cases: glycan array binding signal (z-score within array); higher = stronger binding
Settings in all cases: glycan notation: IUPAC condensed, linker removed
[1] = target: Fuc(a1-2)Gal(b1-3)GlcNAc(b1-2)Man(a1-3)[Fuc(a1-2)Gal(b1-3)GlcNAc(b1-2)Man(a1-6)]Man(b1-4)GlcNAc(b1-4)GlcNAc
In short: (§1)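 The binding signal is a Z-score computed within each array and averaged over linkers. Arrays of the same protein sequence at different concentrations or buffers were also averaged together. Data originate from 3228 arrays in the Consortium for Functional Glycomics database, kept only where the protein sequence was available.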

[2] = target: Fuc(a1-2)Gal(b1-3)GlcNAc(b1-3)[Fuc(a1-2)Gal(b1-3)GlcNAc(b1-6)]GalNAc
In short: as §1

[3] = target: Fuc(a1-2)[Gal(a1-3)]Gal(b1-3)GalNAc
In short: as §1

[4] = target: Fuc(a1-2)[Gal(a1-3)]Gal(b1-4)[Fuc(a1-3)]GlcNAc(b1-3)GalNAc
In short: as §1

[5] = target: Fuc(a1-2)[GalNAc(a1-3)]Gal(b1-4)GlcNAc(b1-2)Man(a1-3)[Fuc(a1-2)[GalNAc(a1-3)]Gal(b1-4)GlcNAc(b1-2)Man(a1-6)]Man(b1-4)GlcNAc(b1-4)[Fuc(a1-6)]GlcNAc
In short: as §1

[6] = target: Fuc(a1-2)[GalNAc(a1-4)]Gal(b1-4)GlcNAc
In short: as §1

[7] = target: Gal(a1-3)Gal(b1-3)GlcNAc(b1-6)GalNAc
In short: as §1

[8] = target: Gal(a1-3)Gal(b1-4)Glc
In short: as §1

[9] = target: Gal(a1-4)Gal(b1-3)GlcNAc(b1-2)Man(a1-3)[Gal(a1-4)Gal(b1-3)GlcNAc(b1-2)Man(a1-6)]Man(b1-4)GlcNAc(b1-4)GlcNAc
In short: as §1

[10] = target: Gal(a1-4)Gal(b1-4)GlcNAc(b1-2)Man(a1-3)[Gal(a1-4)Gal(b1-4)GlcNAc(b1-2)Man(a1-6)]Man(b1-4)GlcNAc(b1-4)GlcNAc
In short: as §1

[11] = target: Gal(b1-3)GalNAc(b1-4)Gal(b1-4)Glc
In short: as §1

[12] = target: Gal(b1-3)GlcNAc(b1-3)Gal(b1-4)GlcNAc(b1-2)Man(a1-3)[Gal(b1-3)GlcNAc(b1-3)Gal(b1-4)GlcNAc(b1-2)Man(a1-6)]Man(b1-4)GlcNAc(b1-4)GlcNAc
In short: as §1

[13] = target: Gal(b1-3)[Fuc(a1-4)]GlcNAc(b1-2)Man(a1-3)[Gal(b1-3)[Fuc(a1-4)]GlcNAc(b1-2)Man(a1-6)]Man(b1-4)GlcNAc(b1-4)[Fuc(a1-6)]GlcNAc
In short: as §1

[14] = target: Gal(b1-3)[Fuc(a1-4)]GlcNAc(b1-6)GalNAc
In short: as §1

[15] = target: Gal(b1-4)GlcNAc(b1-2)Man(a1-3)[GlcNAc(b1-4)][Gal(b1-4)GlcNAc(b1-2)Man(a1-6)]Man(b1-4)GlcNAc(b1-4)GlcNAc
In short: as §1

[16] = target: Gal(b1-4)GlcNAc(b1-3)Gal(b1-4)GlcNAc(b1-2)Man(a1-3)[Gal(b1-4)GlcNAc(b1-3)Gal(b1-4)GlcNAc(b1-2)Man(a1-6)]Man(b1-4)GlcNAc(b1-4)GlcNAc
In short: as §1

[17] = target: Gal(b1-4)GlcNAc(b1-3)Gal(b1-4)GlcNAc(b1-2)[Gal(b1-4)GlcNAc(b1-3)Gal(b1-4)GlcNAc(b1-6)]Man(a1-6)[Gal(b1-4)GlcNAc(b1-3)Gal(b1-4)GlcNAc(b1-2)Man(a1-3)]Man(b1-4)GlcNAc(b1-4)GlcNAc
In short: as §1

[18] = target: Gal(b1-4)GlcNAc(b1-3)Gal(b1-4)GlcNAc(b1-2)[Gal(b1-4)GlcNAc(b1-3)Gal(b1-4)GlcNAc(b1-6)]Man(a1-6)[Gal(b1-4)GlcNAc(b1-3)Gal(b1-4)GlcNAc(b1-2)Man(a1-3)]Man(b1-4)GlcNAc(b1-4)[Fuc(a1-6)]GlcNAc
In short: as §1

[19] = target: Gal(b1-4)GlcNAc(b1-3)Gal(b1-4)GlcNAc(b1-3)Gal(b1-4)GlcNAc(b1-3)Gal(b1-4)GlcNAc(b1-2)Man(a1-3)[Gal(b1-4)GlcNAc(b1-3)Gal(b1-4)GlcNAc(b1-3)Gal(b1-4)GlcNAc(b1-3)Gal(b1-4)GlcNAc(b1-2)Man(a1-6)]Man(b1-4)GlcNAc(b1-4)[Fuc(a1-6)]GlcNAc
In short: as §1

[20] = target: Gal(b1-4)GlcNAc(b1-3)Gal(b1-4)GlcNAc(b1-3)Gal(b1-4)GlcNAc(b1-3)Gal(b1-4)GlcNAc(b1-2)[Gal(b1-4)GlcNAc(b1-3)Gal(b1-4)GlcNAc(b1-3)Gal(b1-4)GlcNAc(b1-3)Gal(b1-4)GlcNAc(b1-6)]Man(a1-6)[Gal(b1-4)GlcNAc(b1-3)Gal(b1-4)GlcNAc(b1-3)Gal(b1-4)GlcNAc(b1-3)Gal(b1-4)GlcNAc(b1-2)Man(a1-3)]Man(b1-4)GlcNAc(b1-4)[Fuc(a1-6)]GlcNAc
In short: as §1

[21] = target: Gal(b1-4)GlcNAc(b1-3)Gal(b1-4)GlcNAc(b1-3)Gal(b1-4)GlcNAc(b1-3)Gal(b1-4)GlcNAc(b1-3)Gal(b1-4)GlcNAc(b1-2)[Gal(b1-4)GlcNAc(b1-3)Gal(b1-4)GlcNAc(b1-3)Gal(b1-4)GlcNAc(b1-3)Gal(b1-4)GlcNAc(b1-3)Gal(b1-4)GlcNAc(b1-6)]Man(a1-6)[Gal(b1-4)GlcNAc(b1-3)Gal(b1-4)GlcNAc(b1-3)Gal(b1-4)GlcNAc(b1-3)Gal(b1-4)GlcNAc(b1-3)Gal(b1-4)GlcNAc(b1-2)Man(a1-3)]Man(b1-4)GlcNAc(b1-4)[Fuc(a1-6)]GlcNAc
In short: as §1

[22] = target: Gal(b1-4)GlcNAc(b1-3)Gal(b1-4)GlcNAc(b1-3)[Gal(b1-4)GlcNAc(b1-3)Gal(b1-4)GlcNAc(b1-6)]GalNAc
In short: as §1

[23] = target: Gal(b1-4)GlcNAc(b1-3)Gal(b1-4)GlcNAc(b1-6)[Gal(b1-3)]GalNAc
In short: as §1

B1: GS14009A-pdi-495-27-495 (Parabacteroides distasonis) (protein)
chain: FEEVNTDPDSPTDVPTTNLLAYSLYYTSYRLYDRWFAMDEPMTFCGYASKMTYIDESRYNFRTGVQDTNWEYLYRILNNLKDIEKRATFNETPNMLNVSKVMQVHLMQVATDRWRDVPYTDAAKMTDGILQPKYDKQEDIYPGLLATLKEAADGFADGGSDDLGEGDLLFGGDIEKWQRYCNSMRLRLAMRISEVSPALAKETVEEVMGNPTKYPIMESNDDNAFFWWIGTDPNYYEPMADGYRTRKTEYCAADVIVDHMNTREDPRRSSYFQPTKESVEAGEPKYVGYTIGAKANAVASKYSIWGARFFTDLAGFSPYMRVAEPWFCVAEASMLGWNTGISAEDAYNKAVTYSMEENSVSAEDIADYLANAGKFTNDKKQIYYEEWVAMFKQGMEGWSLYRRTGVPDNLYPAPGRPANYSNHNVPPFRSPYPDKERNLNNANCAPFDAEVVDNLWGKQMWWDTRTGVH
glycan array binding signal (z-score) [1]: 2.57 | glycan array binding signal (z-score) [2]: -0.336 | glycan array binding signal (z-score) [3]: 0.023 | glycan array binding signal (z-score) [4]: -0.109 | glycan array binding signal (z-score) [5]: 2.8 | glycan array binding signal (z-score) [6]: -0.532 | glycan array binding signal (z-score) [7]: -0.003 | glycan array binding signal (z-score) [8]: -0.017 | glycan array binding signal (z-score) [9]: 2.33 | glycan array binding signal (z-score) [10]: 2.23 | glycan array binding signal (z-score) [11]: 0.001 | glycan array binding signal (z-score) [12]: 4.58 | glycan array binding signal (z-score) [13]: 1.2 | glycan array binding signal (z-score) [14]: 0.634 | glycan array binding signal (z-score) [15]: 15.2 | glycan array binding signal (z-score) [16]: 0.299 | glycan array binding signal (z-score) [17]: 10.6 | glycan array binding signal (z-score) [18]: 0.552 | glycan array binding signal (z-score) [19]: 0.445 | glycan array binding signal (z-score) [20]: 7.28 | glycan array binding signal (z-score) [21]: 3.33 | glycan array binding signal (z-score) [22]: 0.573 | glycan array binding signal (z-score) [23]: -0.044
